Results filed as inconclusive are left out. Active and inactive are the calls of the source. Unless noted, calls follow the shape of the dose curve; as a rule, active = well fitted curve in the direction sought with a large enough effect in the repeat runs; inconclusive = weak or mixed curves; inactive = flat fitted curve, though single readings scatter.
tested on: not listed separately; assay: qHTS assay to test for compound auto fluorescence at 460 nm (blue) in HepG2 cells (AID 720687); settings: autofluorescence 405/460 nm, 1 h; series mostly up to 91.3 µM; fluorescence, % of fluorescent control: at the top concentration
Outline: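 Cells (2,000/well in MEM with 10% FBS) attached overnight at 37 C, then were exposed to compound or DMSO for 1 hr at 37 C, 5% CO2. Fluorescence read at Ex/Em 405/460 nm, expressed as triamterene-equivalent signal.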
% is scaled to controls: 0 for no effect and ±100 for the full control effect.

SMILES | fluorescence, % of fluorescent control | Potency
CN1CCCN(C(c2ccccc2)c2ccc(Cl)cc2)CC1 (stereo not drawn) | -0.0025% [at 46 µM] (inactive) | –
CC[C@H]1OC(=O)[C@H](C)[C@@H](O[C@H]2C[C@@](C)(OC)[C@@H](O)[C@H](C)O2)[C@H](C)[C@@H](O[C@@H]2O[C@H](C)C[C@H](N(C)C)[C@H]2O)[C@](C)(O)C[C@@H](C)CN(C)[C@H](C)[C@@H](O)[C@]1(C)O | – | inactive
O=C(O)c1ccc(O)cc1O | -0.0214% (inactive) | –
Nc1cccc2c(N)cccc12 | 0.965% (inactive) | –
C=CCOC(=O)COCCC(C)C | 0.0786% (inactive) | –
CC(C(=O)O)c1ccc(C(=O)c2cccs2)cc1 (stereo not drawn) | 0.0525% [at 18.6 µM] (inactive) | –
CC(=O)N[C@@H](Cc1ccc(O)cc1)C(=O)O | -0.0021% [at 46 µM] (inactive) | –
O=C(c1ccccc1)C1CCC1 | -0.0645% (inactive) | –
CCCCCCCC(=O)OCCCCCC | -0.07% (inactive) | –
CCC(Cl)CC(Cl)C(Cl)C(Cl)C(Cl)C(C)Cl (stereo not drawn) | 0.0691% [at 13.4 µM] (inactive) | –
CCSC(=O)N(CC)CC | -0.106% (inactive) | –
COc1ccc(C2C(=O)c3ccccc3C2=O)cc1 | 0.0592% [at 46 µM] (inactive) | –
CCCCCCCC/C=C\CCCCCCCC(=O)OCCO | 0.0523% [at 95.7 µM] (inactive) | –
CCCCCc1ccco1 | 0.66% (inactive) | –
COc1ccc(CCN(C)CCCN2CCc3cc(OC)c(OC)cc3CC2=O)cc1OC | 0.337% [at 46 µM] (inactive) | –
CC(C)(C)S | -0.0298% [at 95.7 µM] (inactive) | –
O=C(Oc1ccccc1)c1ccc2ccccc2c1O | -0.0017% (inactive) | –
CC(C)(O)CCc1ccccc1 | 0.0386% (inactive) | –
CC(=O)OCC(C)C | -0.0167% (inactive) | –

biological target: Glucocorticoid receptor (Homo sapiens) (UniProt P04150); assay: qHTS assay to identify small molecule agonists of the glucocorticoid receptor (GR) signaling pathway (AID 720691; active = well fitted activation curve with a large enough effect in the signal ratio in the repeat runs, not every such curve was filed as active; the % refers to the signal ratio); settings: GR-bla HeLa, beta-lactamase reporter ratio, 18 h; series mostly up to 62.4 µM; activation: at the top concentration
Sequence (P04150 whole entry, looked up): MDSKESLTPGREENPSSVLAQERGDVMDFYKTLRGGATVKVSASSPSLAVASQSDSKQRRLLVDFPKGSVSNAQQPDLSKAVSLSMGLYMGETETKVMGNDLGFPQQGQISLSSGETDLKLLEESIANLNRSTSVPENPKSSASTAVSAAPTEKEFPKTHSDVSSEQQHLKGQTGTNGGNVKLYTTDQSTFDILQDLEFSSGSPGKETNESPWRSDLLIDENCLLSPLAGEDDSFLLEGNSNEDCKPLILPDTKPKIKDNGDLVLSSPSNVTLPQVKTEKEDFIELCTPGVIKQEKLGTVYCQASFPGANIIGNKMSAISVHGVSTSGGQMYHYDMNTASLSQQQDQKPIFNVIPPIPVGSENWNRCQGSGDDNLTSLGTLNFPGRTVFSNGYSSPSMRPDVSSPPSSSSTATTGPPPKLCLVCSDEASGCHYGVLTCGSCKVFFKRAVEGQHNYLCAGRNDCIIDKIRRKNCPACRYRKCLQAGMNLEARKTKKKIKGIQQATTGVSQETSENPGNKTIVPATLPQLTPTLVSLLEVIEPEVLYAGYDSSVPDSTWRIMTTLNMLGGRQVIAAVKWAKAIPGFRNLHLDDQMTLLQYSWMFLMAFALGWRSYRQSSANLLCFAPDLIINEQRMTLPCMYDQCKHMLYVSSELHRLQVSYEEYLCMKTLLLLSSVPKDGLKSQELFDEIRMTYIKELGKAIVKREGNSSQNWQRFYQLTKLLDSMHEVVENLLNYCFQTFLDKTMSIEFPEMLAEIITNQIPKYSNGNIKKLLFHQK
Outline: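 qHTS in GR-bla HeLa cells: 4 h settling at 37 C/5% CO2, 18 h compound incubation at 37 C, 2 h LiveBLAzer B/G FRET substrate at room temperature, fluorescence intensity measured.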

SMILES | activation | Potency
C=C(C)C(=O)OCCC(F)(F)C(F)(F)C(F)(F)C(F)(F)C(F)(F)C(F)(F)F | -1.65% (inactive) | –
CNCc1ccc(NC(=O)c2c[nH]c3c2C(=O)CCC3)cc1 | 4.26% (inactive) | –
Cc1ccc(NC(=O)N(C)C)cc1NC(=O)N(C)C | 0.0759% (inactive) | –
N[C@@H](Cc1cc(I)c(O)c(I)c1)C(=O)O | 2.76% (inactive) | –
CCC(C)(C)C(=O)O | 1.96% (inactive) | –
O=[N+]([O-])c1ccc2ncccc2c1 | 0.0389% (inactive) | –
C[C@@H]1[C@H](O)[C@@H](C)/C=C/C=C\C=C\C=C\C=C\C=C\C=C\[C@H](O[C@@H]2O[C@H](C)[C@@H](O)[C@H](N)[C@@H]2O)C[C@@H]2O[C@](O)(C[C@@H](O)C[C@@H](O)[C@H](O)CC[C@@H](O)C[C@@H](O)CC(=O)O[C@H]1C)C[C@H](O)[C@H]2C(=O)O (stereo in doubt) | -5.94% (inactive) | –
COc1cc(C(C)=O)ccc1OCCCN1CCC(c2noc3cc(F)ccc23)CC1 | -2.67% (inactive) | –
CC(C)(C)NCC(O)COc1cccc2c1C[C@H](O)[C@H](O)C2 (stereo partly drawn) | 1.44% [at 29.2 µM] (inactive) | –
Nc1ccn([C@H]2CS[C@@H](CO)O2)c(=O)n1 | – | inactive
Cc1cc([N+](=O)[O-])ccc1N | -3.82% (inactive) | –
O=C1OC(=O)c2c(Br)c(Br)c(Br)c(Br)c21 | -2.09% (inactive) | –
CC(C)COC(=O)c1ccc(O)cc1 | -7.51% (inactive) | –
CN1CCCN(C(c2ccccc2)c2ccc(Cl)cc2)CC1 (stereo not drawn) | -7.65% (inactive) | –
O=C(O)c1ccc(O)cc1O | -1.34% [at 79.2 µM] (inactive) | –
Nc1cccc2c(N)cccc12 | 3.58% (inactive) | –
C=CCOC(=O)COCCC(C)C | 0% (inactive) | –
CC(C(=O)O)c1ccc(C(=O)c2cccs2)cc1 (stereo not drawn) | -2.55% [at 29.2 µM] (inactive) | –
CC(=O)N[C@@H](Cc1ccc(O)cc1)C(=O)O | 0.135% (inactive) | –
O=C(c1ccccc1)C1CCC1 | -0.607% (inactive) | –
CCCCCCCC(=O)OCCCCCC | 0.364% (inactive) | –
CCC(Cl)CC(Cl)C(Cl)C(Cl)C(Cl)C(C)Cl (stereo not drawn) | -0.909% [at 15 µM] (inactive) | –
CCSC(=O)N(CC)CC | -0.675% (inactive) | –
COc1ccc(C2C(=O)c3ccccc3C2=O)cc1 | -1.05% (inactive) | –
CCCCCCCC/C=C\CCCCCCCC(=O)OCCO | 0.592% [at 79.2 µM] (inactive) | –
CCCCCc1ccco1 | -0.29% (inactive) | –
CC(C)(C)S | -3.1% [at 79.2 µM] (inactive) | –
O=C(Oc1ccccc1)c1ccc2ccccc2c1O | 3.73% (inactive) | –
CC(C)(O)CCc1ccccc1 | 0.962% (inactive) | –

Reference: PubChem BioAssay (Tox21)
